# Test results: PubChem BioAssay AID1851 (National Center for Advancing Translational Sciences (NCATS), 2009)
# Where “and” joins values, the source holds several entries; their conditions need not be identical. Identical values can stand only once. Screen size: about 16,000 compounds; about 2,600 (16%) were called active. Roughly 20% stayed inconclusive and do not appear here. Calls follow the shape of the dose curve; as a rule, active = well fitted curve in the direction sought with a large enough effect; inconclusive = small, poorly fitted or top-dose-only effect, or effect the other way; inactive = no such curve, though single readings can be large or run the other way. The list is a sample of the results. Where a structure was tested more than once in an assay, its records may differ in their call.
# Biological target: Cytochrome P450 2D6 (Homo sapiens) (UniProt P10635)
# Sequence (P10635 whole entry, looked up): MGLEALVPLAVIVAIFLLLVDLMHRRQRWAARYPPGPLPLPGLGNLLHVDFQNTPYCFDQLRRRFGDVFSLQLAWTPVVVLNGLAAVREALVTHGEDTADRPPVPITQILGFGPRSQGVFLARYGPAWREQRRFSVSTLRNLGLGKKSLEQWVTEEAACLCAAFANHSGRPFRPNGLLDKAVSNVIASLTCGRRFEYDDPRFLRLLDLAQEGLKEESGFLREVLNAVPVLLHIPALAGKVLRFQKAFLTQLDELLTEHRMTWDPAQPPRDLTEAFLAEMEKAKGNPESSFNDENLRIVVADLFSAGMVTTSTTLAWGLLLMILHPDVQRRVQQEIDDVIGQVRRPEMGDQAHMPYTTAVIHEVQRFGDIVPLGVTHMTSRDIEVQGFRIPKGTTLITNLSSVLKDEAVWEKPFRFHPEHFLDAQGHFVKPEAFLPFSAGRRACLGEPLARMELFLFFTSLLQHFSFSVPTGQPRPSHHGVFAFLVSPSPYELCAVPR
# Assay: Cytochrome panel assay with activity outcomes
# Conditions: recombinant CYP, pro-luciferin dealkylation, luminescence, p450-cyp2d6; series mostly up to 57.1 µM; activity, negative = inhibition: at the top concentration
# % is scaled to controls: 0 for no effect and ±100 for the full control effect.
Structure (SMILES),"activity, negative = inhibition",AC50
CN(C)C(=O)c1ccc(-c2cncnc2Nc2ccccc2)cc1,-2.66% (inactive),
CC/C(=N/Nc1ccccc1)c1cnnc(SC)n1,-10.2% (inactive),
S=C(Nc1ccc2cn[nH]c2c1)Nc1ccc2cn[nH]c2c1,,2 µM (active)
Cc1cc2c(nc1C)CCCN2CC(O)CN1CCCc2nc(C)c(C)cc21,-7.07% [at 11.4 µM] (inactive),
COc1ccc(C(=O)NCc2ccc(-c3nc4ccccc4s3)cc2)cc1,-11.6% (inactive),
CCN(CC)C(=O)c1sc2[nH]c(=S)n(-c3ccccc3)c(=O)c2c1C,-9.98% (inactive),
Cn1c(=O)c2c3c(sc2n2cnnc12)CCC3,21.1% (inactive),
O=C(O)c1cccc(C(=O)O)c1S(=O)Cc1ccccc1 (stereo not given),-0.655% [at 11.4 µM] (inactive),
COc1cccc(Nc2ncc3ncc(=O)n(CCC#N)c3n2)c1,-7.47% (inactive),
COc1cc(C2NC(=O)NC(O)(C(F)(F)F)C2C(=O)c2ccc(Cl)cc2)ccc1O (stereo not given),3.72% (inactive),
CCC(C)NC(=O)C1CCN(C(=O)c2ccccc2)CC1 (stereo not given),19.5% (inactive),
C=CCNC(=O)CC(=O)N/N=C/c1cccc(Br)c1,-2.86% (inactive),
CC[C@@]1(O)C(=O)COc2c1cc1n(c2=O)Cc2c-1nc1cccc(C(C)C)c1c2[Si](C)(C)C,-5.56% (inactive),
c1ccc(-c2nc3ccccc3o2)nc1,-8.6% (inactive),
CCCN(CCC)C[C@@H]1CCCCN1CCNC(=O)N1c2ccccc2C(=O)Nc2cccnc21,,2.51 µM (active)
CC[N+](C)(CC)CCN1C(=O)c2ccccc2S1(=O)=O,-3.94% [at 11.4 µM] (inactive),
O=C(O)CC1(CC(=O)O)Nc2ccccc2SC1=O,8.66% [at 11.4 µM] (inactive),
CN1CCN(c2ncc3nc(-c4cc(F)cc(F)c4)c(=O)n(CCc4ccccc4)c3n2)CC1,-8.55% (inactive),
CC1=CC(C)(C)Nc2ccc(CSc3ccccc3)cc21,,0.631 µM (active)
Cc1ccc(C)n1N1C(=O)/C(=C\c2ccc(Cl)cc2)SC1=S,-11.4% (inactive),
C=CC[C@@H]1C=C[C@@H](O/N=C\C[C@@H]2C=C[C@H](OC(C)=O)[C@H](COC(C)=O)O2)[C@@H](CO)O1,-12% [at 11.4 µM] (inactive),
O=C(c1cc(C(F)(F)F)cc(C(F)(F)F)c1)N1CCC[C@@]2(CCN(Cc3ccccc3)C2)C1,,10 µM (active)
CCOC(=O)c1c2c(n3ccccc13)C(=O)c1ccccc1C2=O,5.34% [at 11.4 µM] (inactive),
O=C(CCCN1CCC(O)(c2ccc(Br)cc2)CC1)c1ccc(F)cc1,,3.98 µM (active)
NC(=O)C[C@H](NC(=O)Cc1ccc(O)cc1O)C(=O)O,5.57% (inactive),

Structure (SMILES),"activity, negative = inhibition",AC50
CC(CO)(CO)N=Cc1cc(I)cc(I)c1O,3.56% [at 11.4 µM] (inactive),
COCCNc1cc(-c2c(C)noc2C)ncn1,7.09% (inactive),
O=C(Oc1ccccc1)N1CCC2(CCCN(c3ccc(-c4ccccc4)cc3)C2)CC1,3.39% (inactive),
CN1CCN(CC(=O)N2c3ccccc3C(=O)Nc3cccnc32)CC1,,inactive and 31.6 µM (active)
COc1ccccc1NC(=O)CN1CCN(c2ccccc2F)CC1,-23.7% (inactive),
COC(=O)[C@H]1C[C@@H]1[C@H](NC(=O)OCc1ccccc1)c1ccccc1,-9.48% (inactive),
Cc1cc(=O)c2ccccc2[nH]1,15.9% (inactive),
COc1cc(-c2nnc(-c3ccc(N4CCOCC4)cc3)o2)cc(OC)c1OC,,inactive
CC(=O)Nc1ccc(S(=O)(=O)NCC2CCC(C(=O)NCCC(C)C)CC2)cc1 (stereo not given),-9.02% (inactive),
Cc1scc2c1N(C(=O)CN1CCN(C)CC1)c1ccccc1NC2=O,,inactive and 5.01 µM (active)
CN(Cc1ccco1)c1nc(-c2ccoc2)nc2ccccc12,,15.8 µM (active)
O=C(COc1ccc(Br)cc1)N1CCC(c2ccccc2)C1 (stereo not given),,17.8 µM (active)
Nc1nnnn1/N=C\c1ccc(Cl)c([N+](=O)[O-])c1,17% (inactive),
C[C@@]12C(=O)OC(=O)[C@@]1(C)[C@@H]1CC[C@@H]2O1,2.37% (inactive),
Cc1cc2c(ncn2Cc2ccccc2)c([N+](=O)[O-])c1C,8.41% (inactive),
O=C(OCC(=O)c1ccc([N+](=O)[O-])cc1)/C(=C\c1ccc(Cl)cc1)NC(=O)c1ccccc1,,14.1 µM (active)
Cc1cc(=O)[nH]c(-n2[nH]c(C)cc2=O)n1,-22.1% (inactive),
Cc1ccc([C@@]2(C)CC/C(=N/N=C3\CC[C@](C)(c4ccc(C)c(C)c4)c4cc(C)c(C)cc43)c3cc(C)c(C)cc32)cc1C,-2.73% [at 11.4 µM] (inactive),
CCOc1cc(/C=N/n2cnnc2)c(Br)cc1O,0.114% (inactive),
O=C(Nc1cccc(F)c1)N1CCC2(CC1)CCN(C(=O)c1ccco1)CC2,-5.21% (inactive),
CCOc1cc(NC(=S)NCC2CCCO2)c(OCC)cc1NC(=O)c1cccc(C)c1 (stereo not given),-16.3% (inactive),
COc1ccc(/C(C)=N/NC(=O)c2ccc(CSc3cccc4cccnc34)cc2)cc1OC,-9.22% (inactive),
CS(=O)(=O)N1CCC2(CCCN(c3ncccn3)C2)CC1,,15.8 µM (active)
COc1cc([C@H]2c3cc4c(cc3[C@@H](O)[C@@H]3COC(=O)[C@H]23)OCO4)cc(OC)c1OC,-2.29% (inactive),
CCNc1ncc2nc(-c3cccs3)c(=O)n(C)c2n1,6.42% (inactive),
